Source: PubChem (several laboratories)
proKLK7 act: activates the human kallikrein-7 zymogen; purified proKLK7, EDANS-DABCYL substrate fluorescence; 100% is mature enzyme control, 0% vehicle; activation, % at 7 µM; 370,000 tested, 0.9% active; AID 652039;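 active = activation above the mean of all tested compounds plus 3 SD, computed per campaign excluding outliers beyond control limits, cut at about 13% in these data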
Target sequence (P49862 whole entry, looked up): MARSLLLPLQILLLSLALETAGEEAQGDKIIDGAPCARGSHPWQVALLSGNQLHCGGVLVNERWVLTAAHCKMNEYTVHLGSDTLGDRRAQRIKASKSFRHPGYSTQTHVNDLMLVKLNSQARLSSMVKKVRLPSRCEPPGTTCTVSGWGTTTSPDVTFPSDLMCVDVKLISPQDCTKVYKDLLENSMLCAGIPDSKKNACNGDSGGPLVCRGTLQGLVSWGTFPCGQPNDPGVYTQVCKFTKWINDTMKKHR
ADAM17 inh: inhibits human ADAM17; recombinant ADAM17, EDANS/DABCYL FRET peptide cleavage; inhibition, % at 6.95 µM; P78536; 370,000 tested, 0.83% active;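 active = inhibition above the mean of compounds lying between control limits plus 3 SD, set per campaign, cut at about 8.5% in these data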
ADAM10 inh: inhibitors of human ADAM10; inhibition, % at 7 µM; 370,000 tested, 0.62% active; O14672; recombinant ADAM10, EDANS/DABCYL FRET peptide cleavage, 3 h; AID 720582;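 active = inhibition above a per-campaign cutoff equal to the mean of compounds falling between control-based bounds plus 3 SD, cut at about 20% in these data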
NR3A LBD binder: modulates the human NR3A ligand-binding domain; NR3A LBD differential scanning fluorimetry, Tm shift; 0% = protein alone, 100% = glycine-bound protein; Tm shift relative to glycine control, % at 25 µM; 340,000 tested, 2.5% active; AID 1259313;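 active = melting temperature shift of at least 10% of the positive control shift, at one fixed dose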
FAS-TE inh: inhibitors of human fatty acid synthase thioesterase domain | P49327 | recombinant FAS-TE, OMFH fluorogenic substrate, fluorescence endpoint | inhibition, % at 15 µM | 360,000 tested, 0.67% active | AID 602261;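 active = compounds whose normalised, plate-corrected inhibition of enzyme fluorescence in the single-dose primary screen is 50% or more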
Of the large screens only hits and unclear results are named; the others gave an inactive call. The list is not random: actives were taken first. Their share in the collection is about 4.6%.

Cc1cc([N+](=O)[O-])nn1CCCC(=O)Nc1ccc2c(c1)OCO2	none
O=C(C1CCCO1)N1CCN(C2=Nc3ccccc3Sc3ccccc32)CC1 (stereo unspecified)	none (no result: NR3A LBD binder, FAS-TE inh)
COc1ccc(C2c3ccccc3NC3C2C(=O)N(Cc2ccc(OC)cc2OC)[C@H]3Cc2ccccc2)cc1 (stereo partly specified)	none (no result: NR3A LBD binder, FAS-TE inh)
Cc1cc(C)cc(C(=O)OCCN2CCN(C3CN(Cc4cn(Cc5ccc([N+](=O)[O-])cc5)nn4)S(=O)(=O)C3)CC2)c1 (stereo unspecified)	none (no result: NR3A LBD binder, FAS-TE inh)
CCCCS(=O)(=O)CC(COc1ccccc1)OC(=O)c1ccccc1 (stereo unspecified)	NR3A LBD binder 14
c1ccc(-c2nc3ccccn3c2-c2ccccc2)cc1	none
CCCCCCCCCCCC1=C(O)C(=O)C=C(O)C1=O	FAS-TE inh 61.5 (no result: proKLK7 act, ADAM17 inh, ADAM10 inh)
COc1ccc(NS(=O)(=O)c2cc(NC(=O)c3nc4nc(C)cc(C)n4n3)ccc2C)cc1	NR3A LBD binder 12.0
Cc1ccc(NC(=O)c2cccs2)cc1[N+](=O)[O-]	none
Cc1ccc(CNC(=S)Nc2ccc(NS(=O)(=O)c3ccc(C)cc3)cc2)cc1	NR3A LBD binder 23
CC(C)NC(=O)N(C)C[C@H]1Oc2ccc(NC(=O)CCC(F)(F)F)cc2C(=O)N([C@H](C)CO)C[C@@H]1C	NR3A LBD binder 13
COc1cccc(-c2cc3nc(-c4ccco4)cc(N4CCN(C(C)=O)CC4)n3n2)c1	none (no result: proKLK7 act, NR3A LBD binder, FAS-TE inh)
O=C(Nc1ccc(Cl)cn1)c1cc2c(s1)-c1ccccc1OC2	NR3A LBD binder 15
CCC(=O)N/N=C/c1ccc(-c2ccc(Cl)cc2)o1	none
COCCn1c(=NC(C)=O)sc2cc([N+](=O)[O-])ccc21	NR3A LBD binder 27
COc1ccc(CNC(=O)Cn2nc(C(F)(F)F)c(Br)c2C)cc1	none
CCCCCCCCN1C(=O)N2Cc3cc(OC)ccc3C2CS1(=O)=O (stereo unspecified)	none (no result: NR3A LBD binder, FAS-TE inh)
Cn1c(=O)c2c(ncn2CC(=O)OCCCC(=O)c2ccc(Br)cc2)n(C)c1=O	NR3A LBD binder 18
COc1ccc(NC(=S)NC(NC(=O)/C=C/c2ccccc2)C(Cl)(Cl)Cl)cc1 (stereo unspecified)	none
CC(C)(C)c1ccc(OCc2ccc(C(=O)N/N=C/c3ccc(O)c(O)c3)cc2)cc1	NR3A LBD binder 23.8
O=C(Nc1ccc(Cn2cccn2)cc1)c1ccc(COc2ccccc2Br)cc1	NR3A LBD binder 30.4
COc1ccc(S[C@]2(C(=O)N(C)C)CC(=O)N(c3ccccc3)[C@@H]2c2ccc(OC)cc2)cc1	none (no result: NR3A LBD binder, FAS-TE inh)
CCOC(=O)c1csc(NC(=O)C2CCCN(S(=O)(=O)c3ccc(Br)s3)C2)n1 (stereo unspecified)	none (no result: NR3A LBD binder, FAS-TE inh)
O=C(O)c1cccnc1	NR3A LBD binder 14
COc1ccc(/C=C(/NC(=O)c2cccc([N+](=O)[O-])c2)C(=O)O)cc1OC	none
Cc1cccc(OCC(=O)Nc2ccc(NC(=O)c3ccccc3)cc2)c1	NR3A LBD binder 11.7
CCc1cc2c(=O)c(-c3nc4ccccc4n3C)c(C(C)C)oc2c(CN2CCN(C)CC2)c1O	none
O=C(CCN1C(=O)/C(=C\c2ccccc2)SC1=S)NNC(=O)c1ccccc1O	NR3A LBD binder 12
CN(C)Cc1c(C(=O)N/N=C/C=C/c2ccccc2)nnn1-c1nonc1N	none
COCCCNC(=O)C[C@H]1C[C@@]2(C(=O)OC)C(=C[C@H](C3CCCC3)O[C@@H]2C)N(CCC2=CCCCC2)C1=O	none (no result: NR3A LBD binder, FAS-TE inh)
O=C(CN1C(=O)CCS(=O)(=O)c2ccccc21)Nc1ccc(F)cc1	none
COc1ccc(NC(=O)O/N=C/c2ccc(N(C)C)cc2)cc1	none
O=C(Cn1c2c(sc1=O)C1c3ccccc3OCC1CS2)Nc1ccc(Cl)cc1 (stereo unspecified)	NR3A LBD binder 13
Nc1ccc(N=Nc2ccccc2)c(N)n1	none
O=C(CCc1ccccc1)N[C@H]1[C@H](O)CCC[C@@]12C(=O)N(Cc1ccccc1)c1ccc(-c3ccccc3)cc12	none (no result: NR3A LBD binder, FAS-TE inh)
Cc1c(C(=O)Nc2cccc([N+](=O)[O-])c2)csc1-c1ccccc1	NR3A LBD binder 13
COc1cc(/C=N/NS(=O)(=O)c2ccc(C)cc2)ccc1OCc1cccc(C(=O)O)c1	none
COc1ccc(CN2C[C@H]3CCCN3c3cc(Br)ccc3S2(=O)=O)cc1	NR3A LBD binder 18 (no result: proKLK7 act, ADAM17 inh, ADAM10 inh)
O=C(NN1C(=O)/C(=C/c2ccc(O)c(O)c2)SC1=S)c1ccccc1	NR3A LBD binder 13
COc1cccc(NC(=O)CC(=O)c2ccc([N+](=O)[O-])cc2)c1	NR3A LBD binder 17
CCN(CC)CCCNC(=O)c1cc2c(=O)n(CC)c3ccccc3c2s1	none
CN1CCN(NC(=O)COc2cccc(C(F)(F)F)c2)CC1	NR3A LBD binder 13
O=C(COC(=O)CCSc1ccc(Cl)cc1)NCCc1ccccc1	NR3A LBD binder 16
CCC(=O)Nc1ccc(/C(C)=N\NC(=O)c2ccc(OC)cc2)cc1	NR3A LBD binder 19
Fc1ccccc1N=C1NN=C(c2ccccc2)CS1	NR3A LBD binder 13
COC(=O)c1ccc(CNC(=O)CCc2c[nH]c3ccccc23)cc1	none
Cc1nc(NC(=O)CSc2ccc(-c3nc4ccccc4[nH]3)cn2)sc1C	NR3A LBD binder 20
Cc1ccc(OCc2nnc(SCC(=O)Nc3ccc(OCc4ccccc4)cc3)n2-c2ccc(Cl)cc2)cc1	none (no result: NR3A LBD binder, FAS-TE inh)
O=C(O)CCN1C(=O)/C(=C/c2cn(-c3ccccc3)nc2-c2cccs2)SC1=S	NR3A LBD binder 29
COCCn1cnc2c1c(=O)n(CC(=O)Nc1cc(C)on1)c(=O)n2Cc1ccccc1	NR3A LBD binder 11
CCC(=O)Nc1nc(C)c(-c2csc(Nc3ccccn3)n2)s1	NR3A LBD binder 25.0
FC(F)Sc1ccc(NC(=S)NC2CCC(NC(=S)Nc3ccc(SC(F)F)cc3)CC2)cc1 (stereo unspecified)	NR3A LBD binder 17
N#C/C(=N\Nc1ccc(S(=O)(=O)N2CCc3ccccc32)cc1)C(N)=S	NR3A LBD binder 23
COC(=O)CN(c1cc(OC)ccc1OC)S(=O)(=O)c1ccc(OC)c(OC)c1	NR3A LBD binder 10
C=CCN1C(=O)[C@@H](CC(=O)N2CCCCC2)[C@]2(C(=O)OC)CCCCC=C12	none (no result: NR3A LBD binder, FAS-TE inh)
COCCCN1C(=O)[C@H](CC(=O)NCc2ccccc2)[C@]2(C(=O)OC)CCCCC=C12	none (no result: NR3A LBD binder, FAS-TE inh)
COc1cc(Nc2ccccn2)cc(C(=O)Nc2cccc(C(F)(F)F)c2)c1	NR3A LBD binder 21
COc1ccc(NC(=O)Nc2cccc([N+](=O)[O-])c2)cc1Cl	NR3A LBD binder 32
O=C(CCn1nc(-c2ccccc2)ccc1=O)N1CCN(c2ccccc2)CC1	none
O=C(Nc1ccc(S(=O)(=O)N2CCCc3ccccc32)cc1)C1CCCO1 (stereo unspecified)	NR3A LBD binder 11 (no result: proKLK7 act, ADAM17 inh, ADAM10 inh)
COC(=O)[C@]12C[C@H](CC(=O)N3CCSCC3)C(=O)N(Cc3ccc(Cl)cc3Cl)C1=C[C@H](C(C)C)O[C@@H]2C1CC1	none (no result: NR3A LBD binder, FAS-TE inh)
Oc1ccc(C[C@@H]2CNC(=S)N2CCc2cc(C(F)(F)F)cc(C(F)(F)F)c2)cc1	NR3A LBD binder 33.6
